Experimental data taken from PubChem BioAssay AID652067 (The Scripps Research Institute Molecular Screening Center, 2013).
In all, about 370,000 compounds went through this assay and about 5,400 (1.5%) were called active.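 The calls were made as follows: active = activation above the mean of all tested compounds plus 3 SD (cut at about 5.5% in these data); inactive = the rest.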 For the sample, actives were picked, then their nearest neighbours and some compounds at random.

system: DAF-12 nuclear receptor (Haemonchus contortus); assay: H. contortus DAF-12 nuclear receptor activators, primary screen, cell-based, luminescence, HEK293, lit1-tk-luc reporter (AID 652067); conditions: HEK293 hcDAF-12 lit1-tk-luc reporter, at 6.8 µM, stronger effect = higher value, 0% DMSO, 100% Δ7-dafachronic acid;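 also: 100% = response to 3 µM Δ7-dafachronic acid high control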

activation, inactive:
O=C(CN1CCC(NC(=O)NCc2ccccc2)CC1)Nc1ccc2c(c1)OCCO2 -0.83%
COc1ccc(CSc2nnc(SCC(=O)Nc3ccccc3C(F)(F)F)s2)cc1 -0.61%
O=C(CSc1nnc(-c2ccccn2)n1-c1ccccc1)Nc1ccc2c(c1)OCO2 -1.02%
O=[N+]([O-])c1ccc(N/N=C2/CCCCC2c2ccccn2)c([N+](=O)[O-])c1 (stereo unspecified) 0.53%
N#CCC[C@H]1CC[C@]2(CCCN(Cc3ccc(Cl)cc3)C2)O1 -0.47%
O=C(CCS(=O)(=O)c1ccccc1)Nc1ccc(Cl)c(Cl)c1 0.35%
O=C(Nn1c(-c2ccc(Cl)cc2)nc2ccccc2c1=O)c1cccnc1Cl 0.57%
O=C(CN1CCCc2ccccc21)NCc1ccc(F)cc1 -1.35%
COc1ccc(C(=O)NCC[N+](C)(C)C)cc1 -0.19%
O=C(Nc1ccccc1)N1CCN(Cc2nc3ccccc3c(=O)[nH]2)CC1 0.3%
Cc1ccc(N(C(=O)CNC(=O)c2ccco2)C(C(=O)NC2CCCC2)c2ccncc2)cc1 (stereo unspecified) 0.7%
O=c1cc(-c2ccccc2)[nH]c2cc(F)ccc12 -0.52%
COC(=O)[C@]12C[C@H](CC(=O)NCc3ccc(C)o3)C(=O)N(CCC3=CCCCC3)C1=C[C@H](C(C)(C)C)O[C@@H]2C 0.28%
CN(CC(=O)Nc1ccc(Cl)cc1)CC(=O)Nc1cccc2ccccc12 -0.93%
C/C(=N/OC(=O)c1cccc(C(F)(F)F)c1)c1cnccn1 -0.26%
O=C(NCCc1ccccc1)Oc1ccc(Cl)cc1 2.6%
COc1ccc2cc(C(=O)C3CCCN(C(=O)c4sc(C)nc4C)C3)ccc2c1 (stereo unspecified) -2.25%
CC(C)CN(CC(C)C)C(=O)CN1c2cccc3cccc(c23)S1(=O)=O 0.46%
COC(=O)[C@]12C[C@H](CC(=O)NCCCCc3ccccc3)C(=O)N(Cc3ccc4c(c3)OCO4)C1=C[C@H](C(C)(C)C)O[C@@H]2C 2.01%
Cc1ccccc1CN1CCCCC(NC(=O)Nc2ccccc2F)C1=O (stereo unspecified) -3.94%
COc1ccnc(C(=O)N2CCC(Oc3cccnc3)CC2)c1 -0.13%
Cc1cnc(C)c(N2CCN(C(=O)C3CCC(=O)N(CCc4cccc(F)c4)C3)CC2)n1 (stereo unspecified) -0.94%
O=C(Nc1ccccc1F)c1ccccc1-c1ccccc1 -2.35%
O=C(c1cc(COc2ccc(F)cc2F)on1)N1CCOCC1 1.67%
O=C(NCc1ccco1)/C(=C/c1ccco1)NC(=O)c1ccccc1 -0.96%
COc1ccc(OC)c(-n2cc3c(=O)n(C)c(=O)n(C)c3c2)c1 -1.87%
O=C(CNS(=O)(=O)c1ccccc1F)N1CCN(c2ccccn2)CC1 -0.84%
O=C1CC[C@@]23CCCN2C(=O)CCC[C@H]3[C@H]1Cc1ccccc1 -0.12%
CCN1C(=O)N[C@@H]2C[C@H](C(=O)N3CCCC3)[C@H](C)[C@H](c3ccccc3)C[C@@H]21 0.19%
C/C(=N\NC(=S)NCc1ccccc1)c1ccc(Cl)cc1 -0.65%
Cc1ccccc1CN1CCCCC(NC(=O)c2cccc(C#N)c2)C1=O (stereo unspecified) -2.63%
O=C(Nc1cccc(C(=O)O)c1)/C(=C\c1ccccc1)NC(=O)c1ccc(Br)o1 -0.49%
O=C1c2ccccc2C(c2nc3ccccc3[nH]2)N1c1ccccc1 (stereo unspecified) -0.51%
CN(Cc1ccccc1Cl)C(=O)C1CCC(=O)N(CCc2cccc(F)c2)C1 (stereo unspecified) -0.75%
COc1ccccc1CCNC(=O)C1CCN(c2nc(C)cc(C)n2)CC1 -0.5%
COc1ccc2oc(N)c(C=O)c(=O)c2c1 -0.56%
CCOC(=O)c1c(NC(=O)C2(C)Cc3ccccc3C(=O)O2)sc2c1CCCC2 (stereo unspecified) -3.38%
CCOc1ccc(N(CC(=O)Nc2c(C)n(C)n(-c3ccccc3)c2=O)S(=O)(=O)c2ccc(Cl)s2)cc1 -1%
C=CCN1C(=O)[C@@H](CC(=O)NCC2CCCCC2)[C@]2(C(=O)OC)CCCCC=C12 -1.65%
CC(C)[C@@H](C)/C=C/[C@@H](C)[C@H]1CC[C@@H]2[C@]1(C)CCC1[C@]23C=C[C@]2(C[C@@H](O)CC[C@]12C)N(c1ccc([N+](=O)[O-])cn1)O3 (stereo partly specified) -0.59%
C#CCN([C@@H](C)C(=O)OCC)S(=O)(=O)c1ccc(Br)cc1F -0.18%
CC(CCN1CCC(C(O)(c2ccccc2)c2ccccc2)CC1)Oc1ccc(C(F)(F)F)cc1 (stereo unspecified) -0.22%
O=C1NC(Nc2nc3ccccc3s2)(C(F)(F)F)C(=O)N1C1CCCCC1 (stereo unspecified) 2.82%
O=C(Nc1cccn(Cc2c(Cl)cccc2Cl)c1=O)c1ccc(Cl)cc1 -0.98%
Cc1ccccc1NC(=O)CCOc1ccccc1 0.95%
CN(C)c1ccc(NC(=O)NC2CCCCN(Cc3ccc(Cl)cc3)C2=O)cc1 (stereo unspecified) -0.06%
Cc1ccc(C(=O)N(Cc2ccccn2)CC2CCCO2)cc1 (stereo unspecified) -1.39%
COc1cccc(Nc2nc(N)c([N+](=O)[O-])c(NCc3ccco3)n2)c1 -3.76%
Cc1ccccc1NC(=O)Cn1nnc(-c2ccccc2F)n1 1.07%
CC(OC(=O)Cc1ccc(F)cc1)C(=O)N1CCc2ccccc21 (stereo unspecified) -0.21%
COc1ccc(-n2c(SCC(=O)Nc3ccc4c(c3)OCCO4)nnc2-c2ccc(Cl)cc2)cc1 -1.21%
CCCC[C@H](C(=O)N(CC)c1ccccc1)[C@@H](O)c1ccc2ccccc2c1 -1.18%
CC(NCc1ccco1)C(=O)N1CCCCC1 (stereo unspecified) 0.18%
Cc1cccc(-n2nc3c(c2NC(=O)c2cc4ccccc4o2)CS(=O)(=O)C3)c1 1.51%
COc1ccc(/C(O)=C2/C(=O)C(=O)N(CC3CCCO3)C2c2ccc(OC)c(OC)c2)cc1 (stereo unspecified) -1.07%
COC(=O)[C@]12C[C@H](CC(=O)N3CCN(C(=O)C4CC4)CC3)C(=O)N(Cc3ccc4c(c3)OCO4)C1=C[C@H](C(C)(C)C)O[C@@H]2C -0.45%
CCOc1ccc(OCc2ccc(C(=O)Nc3cccc(C)n3)o2)cc1 -1.6%
COC(C(=O)Nc1ccc(S(=O)(=O)Nc2ccc(C)c(C)c2)cc1)c1ccccc1 (stereo unspecified) 0.37%
Cc1cccc(C2c3[nH]c4ccccc4c3CCN2C(=O)c2cc(-c3cccn3C)n[nH]2)n1 (stereo unspecified) 1.83%
O=C(NCCc1cccc(F)c1)C1CCCN(c2nc3ccccc3s2)C1 (stereo unspecified) -1.62%
CCCCCCCCNS(=O)(=O)/C=C/c1cc(C)ccc1CNC(=O)OC(C)(C)C -0.7%
COc1cccc(/C=C/C(=O)Nc2ccc3c(c2)OCCO3)c1 3.26%
COC(=O)c1cccc(Cn2ccc3ccc(-c4ccc5ccn(C(=O)C6CCCCC6)c5c4)cc32)c1 2.46%
COC(=O)C1CN(CCc2ccccc2)CCS(=O)(=O)N1Cc1ccc(F)cc1 (stereo unspecified) 1.33%
CCc1c(-c2ccccc2OC)ncn1CCc1ccccc1OC -2.85%
COc1ccc(C#CCNCc2ccc(OC)cc2OC)cc1 -3.08%
Cc1nc2c(OCc3ccc(Cl)cc3Cl)cccn2c1N(C)CC1CC1 -1.39%
N/C(=N\OC(=O)CCC1CCCCC1)c1ccccn1 4.24%
O=C(N[C@H](Cc1ccccc1)C(=O)N1CCCN(Cc2cccs2)CC1)[C@H]1O[C@@H](n2ccc(=O)[nH]c2=O)[C@H](O)[C@@H]1O -1.83%
COc1ccccc1Cc1c(-c2ccc(F)cc2)nc2ccc(C)cn12 0.41%
Cc1cc(Br)cn2c(Cc3ccccc3C(F)(F)F)c(-c3ccc(C#N)cc3)nc12 0.68%

activation, active:
C=CCn1c(=NC(=O)c2cccs2)sc2cc(NC(C)=O)ccc21 6.19%
O=C(COc1cccc(Cl)c1)NCc1ccccc1 6.74%
Cc1cccnc1NC(=O)Cn1c(=O)oc2ccccc21 6.75%
O=[N+]([O-])c1ccc2oc(-c3cccc(O)c3)nc2c1 15.4%
COc1ccc(C2=Nc3ccccc3NC(=O)C2N(C(=O)c2cc3ccccc3[nH]2)c2ccccc2)cc1 (stereo unspecified) 6.3%
Cc1ccc(-n2cc3ccc([N+](=O)[O-])cc3n2)cc1 9.08%
O=C(Nc1ccc(Cl)cc1)C1c2cccc[n+]2CC(=O)N1Cc1ccc2c(c1)OCO2 (stereo unspecified) 6.69%
COc1cc(/C=N/Nc2nc3ccccc3s2)ccc1O 11.4%
CCc1cc2c(=O)c(-c3ccon3)c(N)oc2cc1OC 7.31%
COc1ccccc1OCC(=O)O/N=C(\N)c1ccccn1 7.16%
CCCCN(C)C(=O)c1ccc2c(c1)N(CC)C(=O)c1ccccc1S2(=O)=O 6.63%
O=C(O)CSCc1nc2ccccc2s1 5.6%
Cc1ccccc1C(=O)N[C@H](C(=O)N1CCC[C@H]1C(=O)NCc1ccccc1)C(C)C 6.82%
O=C(CSC(=S)N1CCCCC1)c1c(F)cccc1F 6.39%
Cc1ccnc(NC(=O)c2ccoc2C)c1 7.44%
Nc1ccccc1/C=N\N=C/c1ccccc1N 8.99%
Cc1ccc(C)c(NC(=O)C(OC(=O)c2ccc(C)s2)c2ccccc2)c1 (stereo unspecified) 5.84%
Cc1ccc(NC(=O)c2cc([N+](=O)[O-])ccc2Cl)c(O)c1 6.38%
Clc1cccc(-c2nc3nc4ccccc4nc3n2Cc2ccco2)c1 7.47%
Fc1ccc2nc(Nc3nc4c(s3)CCCC4)sc2c1 10%
